Measurements reported in PubChem BioAssay (Tox21).
“And” between values parts separate entries of the source, which are not always exact repeats. Identical values can stand only once. Inconclusive results are not listed. Entries that show only a call come without a potency. Some compounds were tested as several samples or in several runs, with calls that do not always agree. The source made the active and inactive calls. Unless noted, the call rests on the fitted dose curve.

Columns and labels:
[1] = Nuclear factor erythroid 2-related factor 2/antioxidant responsive element (Nrf2/ARE) small molecule agonists: qHTS cell viability counter screen in human keratinocytes (AID 1919968; active means well fitted curve in the direction sought with a large enough effect in the repeat runs; an effect the other way counts as inactive or inconclusive; further: nearly all actives have a fitted effect of over 55% in size)
In short: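 Measured as CellTiter-Fluor fluorescence, this readout tracks cytotoxicity in the same wells as the ARE-luciferase screen. HaCaT reporter cells (1,500/well) received compounds after a 5 h pre-incubation and were exposed for 23 h.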

[2] = Nuclear factor erythroid 2-related factor 2/antioxidant responsive element (Nrf2/ARE) small molecule agonists: luciferase reporter gene qHTS assay in human keratinocytes (AID 1919969); further: nearly all actives have a fitted effect of over 35% in size; further: potency means the concentration at half of the fitted maximal effect
[3] = molecular target: Gonadotropin-releasing hormone receptor (Homo sapiens) (UniProt P30968); assay: Human gonadotropin-releasing hormone receptor (GnRHR) small molecule agonists, calcium flux assay in GnRHR-HEK293 cells (AID 1920063); further: nearly all actives have a fitted effect of over 35% in size
Sequence of Gonadotropin-releasing hormone receptor (Homo sapiens) (P30968 whole entry, looked up): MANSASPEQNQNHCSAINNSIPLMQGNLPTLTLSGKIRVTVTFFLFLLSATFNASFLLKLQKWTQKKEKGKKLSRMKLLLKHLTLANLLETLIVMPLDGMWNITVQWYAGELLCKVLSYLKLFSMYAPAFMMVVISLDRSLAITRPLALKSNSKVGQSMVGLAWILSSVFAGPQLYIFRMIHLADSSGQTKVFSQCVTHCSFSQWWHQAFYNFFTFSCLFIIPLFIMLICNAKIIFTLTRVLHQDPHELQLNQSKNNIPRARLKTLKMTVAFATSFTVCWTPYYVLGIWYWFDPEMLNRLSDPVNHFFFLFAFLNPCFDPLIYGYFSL
In short: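 Fluorescence kinetics (480 nm excitation, 540 nm emission; 3 min, 1 s steps) report calcium mobilisation in human GnRHR-HEK293 cells in agonist mode. Dye incubation: 1 h, 37 C.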

[4] = molecular target: KiSS-1 receptor (Homo sapiens) (UniProt Q969F8); assay: Human kisspeptin (KISS1R) small molecule agonists, calcium flux assay in KISS1R-HEK293 cells (AID 1920064; active means well fitted curve in the direction sought with a large enough effect in the repeat runs; an effect the other way counts as inactive or inconclusive)
Sequence of KiSS-1 receptor (Homo sapiens) (Q969F8 whole entry, looked up): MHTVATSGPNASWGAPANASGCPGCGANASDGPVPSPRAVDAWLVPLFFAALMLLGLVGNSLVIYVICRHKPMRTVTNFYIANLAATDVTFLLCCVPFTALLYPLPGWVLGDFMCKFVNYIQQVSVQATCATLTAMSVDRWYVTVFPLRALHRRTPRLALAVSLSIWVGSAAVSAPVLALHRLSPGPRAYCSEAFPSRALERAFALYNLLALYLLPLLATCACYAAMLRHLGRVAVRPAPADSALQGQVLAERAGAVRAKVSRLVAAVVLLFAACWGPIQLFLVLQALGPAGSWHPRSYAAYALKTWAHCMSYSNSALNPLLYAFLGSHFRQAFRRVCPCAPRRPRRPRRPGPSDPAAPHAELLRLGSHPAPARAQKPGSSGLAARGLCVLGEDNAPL
In short: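 Measures KISS1R agonism through calcium-sensitive dye fluorescence in stably transfected HEK293 cells, read for 3 min after pin-tool compound delivery; 15-point titrations in triplicate.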

[5] = G protein-coupled receptor (GPCR) small molecule agonists, calcium flux assay: HEK293 wild type cell line counter screen (AID 1920065)
In short: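 Readout: fluorescence at 480 nm excitation/540 nm emission, sampled at 1 s intervals for 3 min. Cells had been cultured 18 h, then dye-loaded 1 h at 37 C before compound or ATP addition.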

[6] = p53 small molecule agonists, cell-based qHTS assay with human liver microsomes (AID 1963577);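 further: p53 response element beta-lactamase reporter cells with liver microsomes plus NADPH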
In short: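 Metabolically competent format: test substances, human liver microsomes and NADPH (both 0.5 mg/mL final) incubated with p53RE-bla cells 16 h at 37 C. Beta-lactamase reporter signal then quantified by fluorescence.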

[7] = p53 small molecule agonists, cell-based qHTS assay with rat liver microsomes (AID 1963578)
In short: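 Each plate received p53RE-bla cells, then compound, then rat liver microsomes and NADPH (both 0.5 mg/mL final). Plates were held 16 h at 37 C, and beta-lactamase activity was detected with LiveBLAzer over 2 h.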

[8] = p53 small molecule agonists, cell-based qHTS assay with human liver microsomes: qHTS cell viability counter screen (AID 1963579); further: nearly all actives have a fitted effect of over 45% in size
In short: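 Tox21 library compounds, delivered from DMSO stocks, were tested on p53RE-bla cells together with 0.5 mg/mL human liver microsomes and 0.5 mg/mL NADPH (final) over 16 h at 37 C; CellTiter-Glo luminescence served as the cytotoxicity measure.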

[9] = p53 small molecule agonists, cell-based qHTS assay with rat liver microsomes: qHTS cell viability counter screen (AID 1963580); further: nearly all actives have a fitted effect of over 45% in size
In short: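 Intracellular ATP, by CellTiter-Glo luminescence, defines viability. HCT-116 p53RE-bla cells, 4,000 per well, were compound-treated in the presence of rat liver microsomes and NADPH for 16 h at 37 C.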

[10] = p53 small molecule agonists, cell-based qHTS assay: qHTS cell viability counter screen (AID 1963581); further: nearly all actives have a fitted effect of over 45% in size
In short: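 In the same plates used for the p53 bla reporter, HCT-116 cells given compounds for 16 h at 37 C received CellTiter-Glo; luminescence was recorded 30 min later at room temperature.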

[11] = p53 small molecule agonists, cell-based qHTS assay (AID 1963582; active means well fitted activation curve with a large enough effect in the signal ratio in the repeat runs, not every such curve was filed as active; the % refers to the signal ratio)
In short: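 Compounds are pin-transferred in DMSO onto p53RE-bla cells and incubated 16 h at 37 C. The B/G FRET beta-lactamase substrate is then applied for 2 h at RT and fluorescence recorded.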

[12] = molecular target: 5-hydroxytryptamine receptor 2A (Homo sapiens) (UniProt P28223); assay: 5-hydroxytryptamine receptor 2A (HTR2A) small molecule antagonists, cell-based qHTS assay (AID 1963586); further: nearly all actives have a fitted effect of over 45% in size; further: potency means the concentration at half of the fitted maximal effect
Sequence of 5-hydroxytryptamine receptor 2A (Homo sapiens) (P28223 whole entry, looked up): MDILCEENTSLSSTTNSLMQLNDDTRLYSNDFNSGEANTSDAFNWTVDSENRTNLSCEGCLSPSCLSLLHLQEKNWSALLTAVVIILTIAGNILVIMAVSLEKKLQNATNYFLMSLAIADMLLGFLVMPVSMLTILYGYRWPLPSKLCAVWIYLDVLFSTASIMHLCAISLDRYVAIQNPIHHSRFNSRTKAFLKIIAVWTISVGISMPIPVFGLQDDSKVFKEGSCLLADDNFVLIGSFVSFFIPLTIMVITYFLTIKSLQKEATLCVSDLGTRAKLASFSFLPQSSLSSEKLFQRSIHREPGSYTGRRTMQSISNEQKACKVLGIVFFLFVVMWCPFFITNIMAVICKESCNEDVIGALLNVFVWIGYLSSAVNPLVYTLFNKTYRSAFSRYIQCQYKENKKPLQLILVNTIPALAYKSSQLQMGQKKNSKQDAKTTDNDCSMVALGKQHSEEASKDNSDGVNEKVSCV
In short: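 Antagonist-mode intracellular calcium assay: DOI (4 nM) added after 5 min compound pre-incubation at room temperature to dye-loaded HTR2A-CHO cells. Fluorescence followed for 3 min, sampled every second.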

[13] = molecular target: 5-hydroxytryptamine receptor 2A (Homo sapiens) (UniProt P28223); assay: 5-hydroxytryptamine receptor 2A (HTR2A) small molecule agonists, cell-based qHTS assay (AID 1963587); further: nearly all actives have a fitted effect of over 30% in size
In short: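 Kinetic calcium-flux fluorescence (2 min, 1 sec intervals) after compound addition in agonist mode. HTR2A-CHO cells were cultured 18 h, then dye-loaded 1 h at 37 C.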

[14] = molecular target: Muscarinic acetylcholine receptor M1 (Homo sapiens) (UniProt P11229); assay: Cholinergic receptor muscarinic 1 (CHRM1) small molecule antagonists, cell-based qHTS assay (AID 1963588); further: nearly all actives have a fitted effect of over 40% in size
Sequence of Muscarinic acetylcholine receptor M1 (Homo sapiens) (P11229 whole entry, looked up): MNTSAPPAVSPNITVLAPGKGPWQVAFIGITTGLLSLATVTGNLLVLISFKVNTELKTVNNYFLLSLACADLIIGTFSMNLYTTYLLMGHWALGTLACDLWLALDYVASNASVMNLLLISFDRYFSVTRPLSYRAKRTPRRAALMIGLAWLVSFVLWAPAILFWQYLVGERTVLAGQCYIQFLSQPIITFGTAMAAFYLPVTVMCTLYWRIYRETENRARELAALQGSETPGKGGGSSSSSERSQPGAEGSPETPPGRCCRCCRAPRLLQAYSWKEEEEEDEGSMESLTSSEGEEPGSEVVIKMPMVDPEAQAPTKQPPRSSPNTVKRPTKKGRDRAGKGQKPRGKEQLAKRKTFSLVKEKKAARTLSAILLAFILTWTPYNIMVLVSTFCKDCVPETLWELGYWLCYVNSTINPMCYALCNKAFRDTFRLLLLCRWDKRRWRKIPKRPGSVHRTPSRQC
In short: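 CHRM1-CHO calcium-flux assay, antagonist mode. Cells were seeded 18 h, dye-loaded 1 h at 37 C and given compound for 5 min at RT, then acetylcholine was added at 50nM. FDSS fluorescence was read 3 min; 15 concentrations, three runs.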

[15] = molecular target: Muscarinic acetylcholine receptor M1 (Homo sapiens) (UniProt P11229); assay: Cholinergic receptor muscarinic 1 (CHRM1) small molecule agonists, cell-based qHTS assay (AID 1963589); further: nearly all actives have a fitted effect of over 35% in size
In short: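 Each compound was tested at 15 concentrations across three independent runs on dye-loaded CHO cells stably expressing human CHRM1, reading intracellular calcium fluorescence kinetically at 1 sec intervals.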

[16] = cAMP Responsive Elements (CRE) small molecule agonists, cell-based qHTS assay (AID 1963590)
In short: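 Cell line: CRE-bla HEK 293T; medium DMEM/10% dialyzed FBS/0.1 mM NEAA/1 mM pyruvate/25 mM HEPES; 3 h compound exposure; beta-lactamase FRET readout after 2 h substrate loading at RT.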

[17] = cAMP Responsive Elements (CRE) small molecule antagonists, cell-based qHTS assay (AID 1963591; active means well fitted inhibition curve with a large enough effect in the signal ratio in the repeat runs, not every such curve was filed as active; the % refers to the signal ratio)
In short: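 Inhibition of NKH477-driven (0.25 uM final) CRE-beta-lactamase signal in HEK293T cells, 3 h compound exposure at 37 °C, detected by FRET substrate fluorescence.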

[18] = molecular target: Beta-2 adrenergic receptor (Homo sapiens) (UniProt P07550); assay: Adrenergic beta2 receptor (ADRB2) small molecule antagonists, cell-based qHTS assay (AID 1963592); further: series mostly up to about 92 µM; nearly all actives have a fitted effect of over 50% in size
Sequence of Beta-2 adrenergic receptor (Homo sapiens) (P07550 whole entry, looked up): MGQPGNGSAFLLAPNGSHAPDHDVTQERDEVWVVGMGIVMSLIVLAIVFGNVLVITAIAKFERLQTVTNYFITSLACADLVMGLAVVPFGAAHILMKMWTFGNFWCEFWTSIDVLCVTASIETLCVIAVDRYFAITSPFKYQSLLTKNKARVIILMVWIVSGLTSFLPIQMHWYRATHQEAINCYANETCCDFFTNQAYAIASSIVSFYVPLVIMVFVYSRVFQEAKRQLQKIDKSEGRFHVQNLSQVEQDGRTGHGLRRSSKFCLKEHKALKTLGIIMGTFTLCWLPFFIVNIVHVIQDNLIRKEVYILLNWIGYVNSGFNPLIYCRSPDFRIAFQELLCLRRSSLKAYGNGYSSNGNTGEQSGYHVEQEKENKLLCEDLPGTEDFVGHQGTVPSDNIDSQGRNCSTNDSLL
In short: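 Cells (CHO, stable ADRB2 overexpression) incubated 18-20hr at 37C; compounds added from DMSO; agonist mix (1nM isoproterenol, 100uM IBMX, 25uM Ro-20-1724) added; 0.5hr RT; d2-cAMP and anti-cAMP-cryptate added; 1hr RT; 665/615 nm read.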

[19] = molecular target: D(2) dopamine receptor (Homo sapiens) (UniProt P14416); assay: Dopamine D2 receptor (DRD2) small molecule agonists, cell-based qHTS assay (AID 1963594); further: nearly all actives have a fitted effect of over 35% in size
Sequence of D(2) dopamine receptor (Homo sapiens) (P14416 whole entry, looked up): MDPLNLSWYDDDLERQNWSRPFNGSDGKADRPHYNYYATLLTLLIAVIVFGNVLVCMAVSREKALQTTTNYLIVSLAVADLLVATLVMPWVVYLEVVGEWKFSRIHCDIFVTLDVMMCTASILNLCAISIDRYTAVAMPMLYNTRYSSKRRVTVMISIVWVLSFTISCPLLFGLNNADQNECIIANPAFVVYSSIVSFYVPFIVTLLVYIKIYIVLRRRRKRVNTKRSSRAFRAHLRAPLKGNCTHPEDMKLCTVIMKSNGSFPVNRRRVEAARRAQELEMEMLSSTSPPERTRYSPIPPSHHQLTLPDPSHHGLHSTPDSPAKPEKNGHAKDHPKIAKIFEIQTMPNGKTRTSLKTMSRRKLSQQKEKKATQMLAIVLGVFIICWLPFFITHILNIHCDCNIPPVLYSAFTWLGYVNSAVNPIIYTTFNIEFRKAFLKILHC
In short: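 cAMP accumulation in DRD2-HEK293 cells measured by HTRF after 1 h detection; compounds added 10 min before NKH477 (200nM […]) forskolin-analogue stimulation, 30 min at room temperature, with Ro20-1724 present at 0.1 mM final.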

[20] = molecular target: D(2) dopamine receptor (Homo sapiens) (UniProt P14416); assay: Dopamine D2 receptor (DRD2) small molecule antagonists, cell-based qHTS assay (AID 1963595; active means well fitted inhibition curve with a large enough effect in the signal ratio in the repeat runs, with a control signal flat; the % refers to the signal ratio)
In short: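 HEK293 cells stably expressing DRD2, preincubated with 0.1 mM Ro20-1724 and compounds 10 min, were stimulated with 200 nM NKH477 plus 12 nM quinpirole for 30 min at room temperature; cAMP measured by HTRF (665/620 nm).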

SMILES	Potency [1]	Potency [2]	Potency [3]	Potency [4]	Potency [5]	Potency [6]	Potency [7]	Potency [8]	Potency [9]	Potency [10]	Potency [11]	Potency [12]	Potency [13]	Potency [14]	Potency [15]	Potency [16]	Potency [17]	Potency [18]	Potency [19]	Potency [20]
O=C(O)c1cc2ccccc2nc1C(=O)O	inactive	17.2 µM (active)	inactive	inactive	inactive	inactive	inactive	inactive	inactive	inactive	inactive	inactive	inactive	inactive	inactive	inactive	inactive	inactive	inactive	inactive
CN1C(CCl)Nc2cc(Cl)c(S(N)(=O)=O)cc2S1(=O)=O (stereo unspecified)	inactive	inactive	inactive	inactive	inactive	inactive	inactive	inactive	inactive	inactive	inactive	inactive	inactive	inactive	inactive	inactive	inactive	inactive		inactive
N=C(N=C(N)N)N1CCOCC1	inactive	inactive	inactive	inactive	inactive	inactive	inactive	inactive	inactive	inactive	inactive	inactive	inactive	inactive	inactive	inactive		inactive	inactive	
CCOCCC(=O)OCC	inactive	inactive	inactive	inactive	inactive	inactive	inactive	inactive	inactive	inactive	inactive	inactive	inactive	inactive	inactive	inactive		inactive	inactive	inactive
Cl/C(=C\n1cncn1)c1ccc(Cl)cc1Cl	inactive	inactive	inactive	inactive	inactive	inactive	inactive	inactive	inactive	inactive	inactive	inactive	inactive	inactive	inactive	inactive	inactive		inactive	inactive
CCC(O)CO (stereo unspecified)	inactive	inactive	inactive	inactive	inactive	inactive	inactive	inactive	inactive	inactive	inactive	inactive	inactive	inactive	inactive		inactive	inactive	inactive	inactive
CCCC(=O)Nc1ccc(O)c(C(C)=O)c1	inactive	inactive	inactive	inactive	inactive	inactive	inactive	inactive	inactive	inactive	inactive	inactive	inactive	inactive	inactive	inactive	inactive		inactive	inactive
C/C=C(\C)C(=O)OC/C=C(\C)CCC=C(C)C	inactive	inactive	inactive	inactive	inactive	inactive	inactive	inactive	inactive	inactive	inactive	inactive	inactive	inactive	inactive	inactive		inactive	inactive	
C=CCn1cc[n+](C)c1	inactive	inactive	inactive	inactive	inactive	inactive	inactive	inactive	inactive	inactive	inactive	inactive	inactive	inactive	inactive		inactive	inactive	inactive	inactive
CC/C=C\C#N	inactive	inactive	inactive	inactive	inactive	inactive	inactive	inactive	inactive	inactive	inactive	inactive	inactive	inactive	inactive	inactive	inactive		inactive	inactive
CN(C)c1ccc(Cc2ccc(N(C)C)cc2)cc1	inactive	inactive and 34.4 µM (active)	inactive	inactive	inactive	inactive	inactive	inactive	inactive	inactive	inactive	4.23 µM (active)	inactive	inactive	inactive	inactive	inactive			inactive
CCOC(=O)c1ccc(C)cc1	inactive	inactive	inactive	inactive	inactive	inactive	inactive	inactive	inactive	inactive	inactive	inactive	inactive	inactive	inactive	inactive	inactive		inactive	
Cc1ccc(C2OC[C@@H]3OC(c4ccc(C)cc4)O[C@H]([C@H](O)CO)[C@@H]3O2)cc1 (stereo partly specified)	inactive	inactive	inactive	inactive	inactive	inactive	inactive	inactive	inactive	inactive	inactive	inactive	inactive	inactive	inactive	inactive	inactive		inactive	inactive
CC(C)=CCC/C(C)=C/C(=O)O	inactive	inactive	inactive	inactive	inactive	inactive	inactive	inactive	inactive	inactive	inactive	inactive	inactive	inactive	inactive	inactive		inactive	inactive	inactive
CCNc1cc(O)ccc1C	inactive	inactive	inactive	inactive	inactive	inactive	inactive	inactive	inactive	inactive	inactive	inactive	inactive	inactive	inactive	inactive	inactive		inactive	
